From PubChem BioAssay AID1159580 (chemical genetic matrix, 2015)
Where “and” joins values, the source holds several entries; their conditions need not be identical. Equal entries are not always repeated. Screen size: about 5,500 compounds; about 2,000 (36%) were called active. Inconclusive results (about 18%) are left out. Rule as the data show it: active = normalized growth mostly below about 0.91 (no sharp cut-off); inconclusive = no clear call, values can overlap the other calls; inactive = mostly above about 0.92. The list shows a part of the results.

Test: chemical genetic growth profiling, strain panel (AID 1159580);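 also: tested at 20 µM; growth read once vehicle control cultures reached saturation at 30 °C; 1 = growth at the plate median or of vehicle wells; lower values mean less growth of the strain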
Details: S. cerevisiae deletion strains, growth OD

Measured: normalized growth

OC[C@H]1O[C@@](CO)(O[C@@H]2O[C@H](CO)[C@@H](O)[C@H](O)[C@H]2O)[C@@H](O[C@@H]2O[C@H](CO)[C@@H](O)[C@H](O)[C@H]2O)[C@@H]1O
inactive: locus YAL013W, strain DEP1, hits give low values 1.02 | locus YAL021C, strain ccr4, hits give low values 1.01 | locus YAL026C, strain drs2, hits give low values 1.02 | locus YAL030W, strain snc1, hits give low values 1.02 | locus YBL061C, strain skt5, hits give low values 1.02 | locus YBR009C, strain hhf1, hits give low values 1.02 | locus YBR021W, strain FUR4, hits give low values 1.01 | locus YBR023C, strain chs3, hits give low values 1.02 | locus YBR171W, strain sec66, hits give low values 1.03 | locus YBR229C, strain ROT2, hits give low values 1.01 | locus YBR231C, strain swc5, hits give low values 1.02 | locus YBR279W, strain paf1, hits give low values 1.02 | locus YCL011C, strain gbp2, hits give low values 1.02 | locus YCL016C, strain dcc1, hits give low values 1.02 | locus YCL029C, strain bik1, hits give low values 1.05 | locus YCL061C, strain MRC1, hits give low values 1.01 | locus YCL069W, strain vba3, hits give low values 1.01 | locus YCR088W, strain abp1, hits give low values 1.01 | locus YDL005C, strain med2, hits give low values 1.02 | locus YDL035C, strain GPR1, hits give low values 1.04 | locus YDL040C, strain nat1, hits give low values 1.01 | locus YDL074C, strain BRE1, hits give low values 1.09 | locus YDL101C, strain DUN1, hits give low values 1.02 | locus YDL134C, strain PPH21, hits give low values 1.05 | locus YDL185W, strain tfp1, hits give low values 1.01 | locus YDL192W, strain arf1, hits give low values 1.04 | locus YDR001C, strain nth1, hits give low values 1.02 | locus YDR069C, strain doa4, hits give low values 1.04 | locus YDR101C, strain arx1, hits give low values 1.01 | locus YDR137W, strain rgp1, hits give low values 1.02 | locus YDR159W, strain sac3, hits give low values 1.02 | locus YDR162C, strain NBP2, hits give low values 1.07 | locus YDR195W, strain ref2 1.01 | locus YDR297W, strain sur2, hits give low values 1.02 | locus YDR318W, strain mcm21, hits give low values 1.06 | locus YDR334W, strain swr1, hits give low values 1.02 | locus YDR335W, strain msn5, hits give low values 1.02 | locus YDR388W, hits give low values 1.01 | locus YDR392W, strain spt3, hits give low values 0.969 | locus YDR502C, strain sam2, hits give low values 1.05 | locus YEL003W, strain gim4, hits give low values 1.03 | locus YEL037C, strain rad23, hits give low values 1.02 | locus YEL061C, strain CIN8 (second series), hits give low values 1.02 | locus YEL061C, strain CIN8, hits give low values 1.01 | locus YER015W, strain faa2, hits give low values 1.02 | locus YER016W, strain bim1, hits give low values 1.02 | locus YER110C, hits give low values 1.01 | locus YER111C, strain swi4, hits give low values 1.02 | locus YER155C, strain BEM2 (second series), hits give low values 1.03 | locus YER155C, strain BEM2, hits give low values 1.02 | locus YER167W, strain BCK2, hits give low values 1.01 | locus YFR010W, strain ubp6, hits give low values 1.02 | locus YGL078C, strain dbp3, hits give low values 1.04 | locus YGL086W, strain mad1, hits give low values 1.03 | locus YGL167C, strain pmr1, hits give low values 1.02 | locus YGL173C, strain kem1, hits give low values 1.03 | locus YGL227W, strain vid30, hits give low values 1.02 | locus YGL240W, strain doc1, hits give low values 1.02 | locus YGL248W, strain PDE1, hits give low values 1.05 | locus YGL253W, strain hxk2, hits give low values 1.02 | locus YGR078C, strain PAC10, hits give low values 1.04 | locus YGR135W, strain pre9, hits give low values 1.04 | locus YGR252W, strain gcn5, hits give low values 1.09 | locus YHR013C, strain ard1, hits give low values 1.03 | locus YHR027C, strain rpn1, hits give low values 1.02 | locus YHR030C, strain SLT2, hits give low values 1.01 | locus YHR079C, strain IRE1 (second series), hits give low values 1.01 | locus YHR079C, strain IRE1, hits give low values 1.02 | locus YHR094C, strain hxt1, hits give low values 1 | locus YHR129C, strain ARP1, hits give low values 1.02 | locus YHR142W, strain chs7, hits give low values 1.01 | locus YHR200W, strain rpn10, hits give low values 1.03 | locus YIL066C, strain RNR3, hits give low values 1.03 | locus YIL073C, strain SPO22, hits give low values 1.05 | locus YIL125W, strain kgd1, hits give low values 1.02 | locus YIR030C, strain dcg1, hits give low values 1.01 | locus YJL092W, strain hpr5, hits give low values 1.02 | locus YJL095W, strain BCK1 (second series), hits give low values 1.02 | locus YJL095W, strain BCK1, hits give low values 1.08 and 1 | locus YJL115W, strain asf1, hits give low values 1.02 | locus YJL129C, strain trk1, hits give low values 1.01 | locus YJL134W, strain LCB3, hits give low values 1.01 | locus YJL154C, strain vps35, hits give low values 1.01 | locus YJL164C, strain tpk1, hits give low values 1 | locus YJL166W, strain qcr8, hits give low values 1.02 | locus YJL168C, strain set2, hits give low values 1.02 | locus YJL187C, strain SWE1 (second series), hits give low values 1.05 | locus YJL187C, strain SWE1, hits give low values 1.02
